“And” between values parts separate entries of the source, which are not always exact repeats. Equal entries are not always repeated. Records with an inconclusive call do not appear. Entries that show only a call come without a potency. The source made the active and inactive calls. The call rests on the fitted dose curve; in most records, active means well fitted inhibition curve with a large enough effect in the repeat runs; inconclusive means weak or mixed curves; inactive means flat fitted curve, though single readings scatter.
What follows are molecules tested against Luciferin 4-monooxygenase (Photinus pyralis) (UniProt P08659) (assay: qHTS assay to identify small molecule inhibitors of firefly luciferase (AID 1224835; further: nearly all actives have a fitted effect of over 25% in size)). Settings: purified P. pyralis luciferase, luminescence inhibition; series mostly up to 115 µM.
Description: U.S. Tox21 Program National Center for Advancing Translational Sciences [NCATS] NIH Chemical Genomics Center [NCGC] U.S. Environmental Protection Agency [EPA] National Institutes of Environmental Health Sciences [NIEHS] National Toxicology Program [NTP] U.S. Food and Drug Administration [FDA] Tox21 Assay Overview: Firefly (Photinus pyralis) luciferase is one of the most commonly used transcriptional reporters. Firefly luciferase reporter-gene assays are generally considered one of the most sensitive assay types (Wood, 1995; Wood, 1998). However, it was initially observed, in 1991, by Thompson et al., that compounds that resemble the substrates of firefly luciferase (FLuc) can act as competitive inhibitors of the enzyme, and that these compounds, upon interaction with luciferase in the cell, can actually stabilize the protein and increase its half-life. Previous profiling work by other groups to determine the prevalence of compounds that affect FLuc enzymatic activity (PubChem AID 411) identified that ~3% of the MLSMR library (then at ~72K) inhibited FLuc. […] Thus the Tox21 10K library is profiled for activity against FLuc using a biochemical assay of purified FLuc and KM concentrations of FLuc substrates (D-luciferin and ATP).
These assay plates were then treated with 23nL of compound or DMSO using a Kalypsys pin tool, which allows for delivery of a 6-point interplate titration of each compound to the assay plate (quantitative HTS.) 1 uL of firefly luciferase mix (containing 50 mM Tris acetate, pH 7.6, 0.04 uM P. pyralis luciferase, 0.01% Tween, 0.05% BSA and dH2O) was then delivered by FRD to each well. Luciferase activity was then measured using a ViewLux CCD imager.

Sequence of Luciferin 4-monooxygenase (Photinus pyralis) (P08659 whole entry, looked up): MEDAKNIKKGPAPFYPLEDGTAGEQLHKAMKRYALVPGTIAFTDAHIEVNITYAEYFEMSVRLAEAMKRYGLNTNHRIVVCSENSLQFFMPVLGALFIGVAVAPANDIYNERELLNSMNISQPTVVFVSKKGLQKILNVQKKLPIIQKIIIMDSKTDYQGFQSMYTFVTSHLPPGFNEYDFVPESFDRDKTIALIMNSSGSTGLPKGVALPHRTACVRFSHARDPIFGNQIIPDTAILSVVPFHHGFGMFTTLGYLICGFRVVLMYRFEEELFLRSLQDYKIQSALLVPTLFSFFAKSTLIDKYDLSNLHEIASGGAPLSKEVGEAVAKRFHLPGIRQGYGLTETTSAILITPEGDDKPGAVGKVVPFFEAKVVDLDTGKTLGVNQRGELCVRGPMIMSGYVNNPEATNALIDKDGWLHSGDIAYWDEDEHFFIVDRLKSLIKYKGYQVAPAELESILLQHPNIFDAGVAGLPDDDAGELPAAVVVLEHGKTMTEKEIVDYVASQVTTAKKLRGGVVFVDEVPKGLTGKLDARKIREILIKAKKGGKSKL

Compound	Potency	activity change, negative = inhibition
CCC(=O)OC(C)c1ccccc1 (stereo not given)	inactive	
CC(=O)OCC(=O)[C@@]1(O)CCC2C3CCC4=CC(=O)CC[C@]4(C)C3[C@@H](O)C[C@@]21C (stereo not given in full)	inactive	
CCCN(CCC)CCc1cccc2c1CC(=O)N2	inactive	
Cc1c(O)cccc1O	inactive	
NC(=O)COCCN1CCN(C(c2ccccc2)c2ccc(Cl)cc2)CC1 (stereo not given)	inactive	
CCS(=O)(=O)c1ccc(OC)c(C(=O)OC)c1	inactive	
NS(=O)(=O)c1cc2c(cc1Cl)NC(C1CC3C=CC1C3)NS2(=O)=O (stereo not given)	inactive	
CN1CCC(=C2c3ccccc3CC(=O)c3sccc32)CC1	inactive	
C1CN(CCOCCN2CCOCC2)CCO1	inactive	
Cc1c(NC(C)C)c(=O)n(-c2ccccc2)n1C	inactive	
c1ccc([C@H]2CN3CCSC3=N2)cc1	inactive	
Cn1c(N)c(N=O)c(=O)n(C)c1=O	inactive	
O=C(O)CN(CCOCCOCCN(CC(=O)O)CC(=O)O)CC(=O)O		0.561% [at 0.435 µM] (inactive)
NC(=O)c1cn(Cc2c(F)cccc2F)nn1	inactive	
CC(C)NCC(O)c1ccc(NS(C)(=O)=O)cc1 (stereo not given)	inactive	
CCCCCSCCCCC	inactive	
C=C1CC[C@H]2C[C@@H]1C2(C)C	inactive	
O=C(c1ccccc1)C1CCCCC1	inactive	
Cc1cc(O)cc2c1O[C@](C)(CCC[C@H](C)CCC[C@H](C)CCCC(C)C)CC2	inactive	
O=C(O)Cc1ccc(CCNS(=O)(=O)c2ccc(Cl)cc2)cc1	inactive	

Compound	Potency	activity change, negative = inhibition
CC(=O)Nc1ccc(S(N)(=O)=O)cc1	inactive	
C[C@@H]1CCN(C(=O)[C@H](CCCN=C(N)N)NS(=O)(=O)c2cccc3c2NC[C@H](C)C3)[C@@H](C(=O)O)C1	inactive	
Nc1ccc(S(=O)(=O)Nc2ccnn2-c2ccccc2)cc1		8.37% [at 23.6 µM] (inactive)
CCC(C)S (stereo not given)		5.34% [at 4.07 µM] (inactive)
CCOC(=O)CCC(C)=O	inactive	
CCCCC(CC)COC(=O)c1ccccc1O (stereo not given)	inactive	
CC1=CC(C)C(C=O)CC1 (stereo not given)	inactive	
CCOC(C)(C)C	inactive	
C=C(C)C(=O)OCCCCCCCC(C)C	inactive	
CC(C)(C)c1ccc(O)c(O)c1	32.8 µM (active) and 22.4 µM (active)	
O=C1NC(=O)[C@@]2(CCOc3ccc(F)cc32)N1	inactive	
C[N+](C)(C)CC(O)CC(=O)[O-] (stereo not given)	inactive	
Cc1ccc(C#N)cc1	inactive	
N[C@@H](C(=O)N[C@@H]1C(=O)N2C(C(=O)O)=C(Cl)CS[C@H]12)c1ccccc1		-5.09% [at 10.5 µM] (inactive)
Cn1cc(S(C)=O)c(=O)c2ccc(F)cc21 (stereo not given)	inactive	
CCn1ccnc1CC1COc2ccccc2O1 (stereo not given)	inactive	
CCCCCCCCCCCC	inactive	
OC[C@]1(O)OC[C@@H](O)[C@H](O)[C@@H]1O	inactive	
O=C1CCCN1C1CCCCC1	inactive	
Cc1[nH]c(=O)c(C#N)cc1-c1ccc2nccn2c1	inactive	

From PubChem BioAssay (Tox21)
